Drawing on PubChem BioAssay AID1272365 (Small Molecule Screening Facility, UW Madison, 2018), this text covers inhibition for 94 compounds.

Values joined by “and” are separate entries in the source; they are usually repeats but may differ in a detail not shown here. Equal entries are not always repeated. Out of some 430,000 compounds screened, about 2,600 (0.6%) were called active. No stated cut-off is given here; in the data, active means inhibition mostly above about 37% (no sharp cut-off); inactive means mostly below about 20%. For the sample, actives were picked, then their nearest neighbours and some compounds at random.

The assay deals with PriA–SSB C-terminal tail interaction (Klebsiella pneumoniae). Description: inhibitors of Klebsiella pneumoniae PriA binding to SSB C-terminal tail, primary screen, biochemical, AlphaScreen (AID 1272365).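 Further: plate controls were negative control peptide for no effect and reference peptide for full effect.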 To be noted: AlphaScreen SSBct-PriA binding, biotinylated peptide; at 33 µM, stronger effect = higher value. Background: Alpha assays give light when donor and acceptor beads are brought close together.
Broadly, the inhibition is the relative decrease from the control value, in per cent. Regarding `CCCN1CCCc2cc(CCNC(=O)c3ccco3)ccc21`, the inhibition is 56% (active).

With `Cc1cc(C)c(S(=O)(=O)Nc2ccc3c(c2)CCCN3C(=O)c2ccco2)c(C)c1`, the inhibition was 0% (inactive).

`O=C(NCC#CCOc1ccc2c(c1)OCO2)Nc1ccccc1C(F)(F)F`: the inhibition was -21% (inactive).

As for `Cn1nnc2c(N3CC(C(=O)Nc4ccc5cn[nH]c5c4)C3)ncnc21`, the inhibition is 2% (inactive).

In the case of `O=C(NCc1cccnc1-c1cccs1)c1ccccn1`, the inhibition is -5% (inactive).

`CCN(CC)c1ccc(C=NNS(=O)(=O)c2cccc([N+](=O)[O-])c2)cc1`: the inhibition is 46.5% (active).

As for `Cc1cc(C)n(-c2nc(O)cc(=O)[nH]2)n1`, the inhibition is 5.59% (inactive).

With `Cc1ccccc1NC(=O)CSc1ccc2nnc(-c3ccccn3)n2n1`, the inhibition was -4.51% (inactive).

Take `O=C1CCC(C(=O)Nc2nc(CC(=O)N3CCN(c4ccccn4)CC3)cs2)N1` (centres undefined): the inhibition is 8% (inactive).

Regarding `COc1ccc(CCNC(=O)C(=O)Nc2ccc3c(c2)CCCN3C(=O)c2cccs2)cc1`, the inhibition was 1% (inactive).

`CCC(=O)N1CCc2ccc(NC(=O)CCC3CCCC3)cc2C1`: the inhibition is -6% (inactive).

In the case of `CCOC(=O)N1CCN(C(=O)Cn2nc(C(F)(F)F)n(C)c2=O)CC1`, the inhibition is 2% (inactive).

For the compound `Cc1cc(NC(=O)CSc2nnc(C)c3cnn(-c4ccc(F)cc4)c23)no1`, the inhibition is -7% (inactive) and -11% (inactive).

Turning to `O=C(Oc1cccc(Oc2ccccc2)c1)N1CCCCC1`, the inhibition is -33% (inactive).

`Cc1cc(C)c2nc(N(CCn3cccn3)C(=O)c3cc4ccccc4o3)sc2c1`: the inhibition is -1% (inactive).

As for `CC1CCN(c2ccc(C(=O)Nc3nnc(C4CC4)s3)cc2[N+](=O)[O-])CC1`, the inhibition was -10.1% (inactive).

Take `Cc1ccc(C)c(CSc2nnc3n(C)c(=O)c4ccc(C(=O)NC5CCCC5)cc4n23)c1`: the inhibition was 0% (inactive).

As to `Cc1cc(SCC(=O)Nc2ccc(OC(F)F)cc2)nc2ccccc12`, the inhibition was -2% (inactive) and -21% (inactive).

In the case of `COC(=O)C1CCN(C(=O)C(=O)c2c[nH]c3ccccc23)CC1`, the inhibition was 6% (inactive).

In the case of `CN(C)CCCN(C(=O)c1ccc(S(=O)(=O)N2CCCc3ccccc32)cc1)c1nc2ccc(F)cc2s1`, the inhibition was 42% (active).

For `CC1CN(S(=O)(=O)c2ccc(C(=O)N(CCN(C)C)c3nc4cc5c(cc4s3)OCCO5)cc2)CC(C)O1` (centres undefined), the inhibition was 15% (inactive).

Take `COc1ccc(C(=O)CC(SCCO)c2ccc(F)cc2)cc1OC` (centres undefined): the inhibition was -1% (inactive).

For `O=C(NCCc1ccccc1)c1csc(Nc2ccccc2)n1`, the inhibition was 7% (inactive).

In the case of `O=C1c2ccccc2NC(c2ccccn2)N1NS(=O)(=O)c1ccccc1` (centres undefined), the inhibition is -13.5% (inactive).

Turning to `Cc1ccc(Nc2ccc(NCCN)nn2)nc1`, the inhibition is 89% (active).

As to `O=C(CSc1cccc2cccnc12)Nc1ccc(Br)cc1`, the inhibition is 27.6% (inactive).

For `O=[N+]([O-])c1cc(S(=O)(=O)N2CCCC2)ccc1NN=C1CCCC1`, the inhibition is 11.5% (inactive).

With `Cc1cc(=O)n(C)c(=O)n1CCCNc1ccccc1`, the inhibition is -14.1% (inactive).

Consider `CC1(C)N=C(SCC(=O)Nc2ccc(Br)cc2)C(c2ccccc2)=N1`, for which the inhibition was -5% (inactive).

`O=C(CSc1ncc(-c2cccc(Br)c2)o1)NCc1ccc2c(c1)OCO2`: the inhibition is -4% (inactive).

Consider `Brc1ccc(CSc2nnc3ccc(-c4ccccn4)nn23)cc1`, for which the inhibition is -17% (inactive).

On to `O=C(Cc1nnc(-c2ccc3ncccc3c2)o1)NCc1ccc(Cl)cc1`, for which the inhibition was 2% (inactive).

Take `Cn1cc(S(=O)(=O)Nc2ccc(CC(=O)N3CCOCC3)cc2)cn1`: the inhibition is 6% (inactive).

`CC(=O)OCC1OC(Oc2ccc(C(=O)/C=C/c3ccccc3)cc2)C(OC(C)=O)C(OC(C)=O)C1OC(C)=O` (centres undefined): the inhibition was 5% (inactive).

Take `O=c1oc2ccccc2cc1-c1nc(-c2ccncc2)n[nH]1`: the inhibition is 0% (inactive).

On to `COc1cccc(NC(=O)c2nn(-c3ccc(OC)cc3OC)c(=O)c3ccccc23)c1`, for which the inhibition is -7.71% (inactive).

Consider `CCN(CC)CCC(c1ccc2c(c1)OCO2)c1c(OC)cc(OC)c2c(-c3ccccc3)cc(=O)oc12` (centres undefined), for which the inhibition is 24.5% (inactive).

As to `COc1cc(CO)ccc1OCC(=O)Nc1cccc2ccccc12`, the inhibition is -4.4% (inactive).

For the compound `NC(=O)c1ccccc1NC(=O)c1cccn(Cc2cccc(F)c2)c1=O`, the inhibition was 4% (inactive).

Take `c1ccc(-c2ccc(N3CCNCC3)nn2)nc1`: the inhibition is 100% (active).

For the compound `O=C(c1ccc(OC(F)(F)F)cc1)N1CC(S(=O)(=O)C2CCCCC2)C1`, the inhibition is -1% (inactive).

`CC(C)c1nnc(NC(=O)/C=C/c2cccs2)s1`: the inhibition was -6% (inactive).

As to `COC(=O)C1CCN(C(=O)CCc2csc3nc(-c4ccc(OC)cc4)cn23)CC1`, the inhibition is -11% (inactive).

As for `COc1ccc2nc(N(CCN(C)C)C(=O)c3ccc(S(=O)(=O)N4CCCc5ccccc54)cc3)sc2c1`, the inhibition was 41% (active).

Turning to `COC(=O)c1sccc1S(=O)(=O)NCc1ccc(C(=O)c2ccco2)s1`, the inhibition is -24% (inactive).

`COC(=O)c1c(NC(=O)c2cc(C)no2)sc2c1CCCC2`: the inhibition is 0% (inactive).

Turning to `Cc1cccc(-n2cc(-c3ccccc3)c3c(Nc4ccc(Oc5ccc(Cl)cc5)cc4)ncnc32)c1`, the inhibition is -17% (inactive).

Turning to `CC(C)CS(=O)(=O)C1CCN(C(=O)c2cccc(Oc3ccc(F)cc3)c2)CC1`, the inhibition is -1% (inactive).

As for `COc1cccc2sc(N(CCCN(C)C)C(=O)c3ccc(F)cc3)nc12`, the inhibition was -18% (inactive).

Regarding `Cc1cc(-c2nnc(NC(=O)C(C)C)o2)nn1C`, the inhibition was -2% (inactive).

Turning to `O=C(CSc1ncc(-c2ccccc2)n1-c1ccc(F)cc1)N1CCCC1`, the inhibition is 43% (active).

Take `Cc1ccc(C=NNC(=O)c2cccc(S(=O)(=O)Nc3cccc(Cl)c3)c2)o1`: the inhibition was -6.77% (inactive).

`COc1ccc(-c2nnc(SC(=O)N3c4ccccc4Sc4ccccc43)o2)cc1`: the inhibition was 42.2% (active).

Take `Cc1ccc(-c2csc(NC(=O)[C@H](C(C)C)N3C(=O)c4ccccc4C3=O)n2)cc1`: the inhibition is -1% (inactive).

On to `CC(C)Sc1ccc(C(=O)Nc2nc(-c3ccccn3)cs2)cc1`, for which the inhibition is 50.6% (inactive).

As for `O=C(NC[C@H]1CCCN1c1ccccc1)c1cc(-c2ccco2)[nH]n1`, the inhibition is 47% (active).

In the case of `Cc1oc2cc(OCC(=O)c3ccc(F)cc3)ccc2c(=O)c1-c1ccccc1`, the inhibition is 7% (inactive).

As for `CCOC(=O)CSc1nc2cc(OC)c(OC)cc2c2nc(CCn3nc(C)cc3C)nn12`, the inhibition is 3% (inactive).

Take `NS(=O)(=O)c1ccc(NC(=O)c2cn(Cc3cccc(F)c3)nc2OCc2cccc(F)c2)cc1`: the inhibition is -16% (inactive).

For the compound `COc1cc(OC)c(OC)cc1/C=C1/C(=O)NC(=N)N1C`, the inhibition is -14.1% (inactive).

In the case of `Cn1cc(NC(=O)N2CCc3ccccc3C2)c2ccccc21`, the inhibition is -3% (inactive).

`CS(=O)(=O)N1CCCCC1C(=O)Nc1nc(-c2ccccn2)cs1` (centres undefined): the inhibition was 79% (active).

As for `Cc1cc(-c2nnc(NC(=O)C(c3ccccc3)c3ccccc3)o2)n(C)n1`, the inhibition is 61% (active).

For `COC(=O)c1ccc(C=NNC(=O)CNc2cccc(C)c2)cc1`, the inhibition was -5.68% (inactive).

Regarding `O=C(CN1CC(=O)Oc2ccccc21)OCC(=O)c1ccc(Cl)c(Cl)c1`, the inhibition is 93.6% (active).

In the case of `O=C(CSc1ccccc1)Nc1nc(-c2ccccn2)cs1`, the inhibition is -20% (inactive).

On to `COc1cc(OC)cc(-c2noc(-c3cc(-c4cc(C)ccc4C)n[nH]3)n2)c1`, for which the inhibition was -13% (inactive).

With `O=C(NC(=S)Nc1ccccc1C(=O)O)c1ccc(-c2ccc(Br)cc2)o1`, the inhibition was 3.73% (inactive).

`O=C(c1cc2n(n1)CCCO2)N1CCN(Cc2cccnc2)CC1`: the inhibition was -17% (inactive).

As to `O=C(NCCn1ccnc1-c1ncccn1)NCc1cccs1`, the inhibition is 71% (active).

Regarding `Cc1cc(NC(=O)c2ccccc2Cl)n(-c2nc3c(cnn3-c3cccc(C)c3C)c(=O)[nH]2)n1`, the inhibition was 53% (active).

For `CCOC(=O)c1c(NC(=O)CSc2nnc(Cc3csc(N)n3)n2C)sc(C)c1C`, the inhibition was -7% (inactive) and 53.5% (active).

Turning to `CCCN1C(=O)C(C)(C)COc2ccc(N)cc21`, the inhibition was 32% (inactive).

Regarding `O=C(C1CC(=O)N(c2ccc(F)cc2)C1)N1CCN(c2ccccc2)CC1` (centres undefined), the inhibition is -4.67% (inactive).

Regarding `Cc1cc(C)c2c(n1)nn1c(NCc3ccc(Cl)cc3Cl)cc(C)nc21`, the inhibition is -9% (inactive).

As for `Cc1c(NC(=O)CSc2cccc3cccnc23)c(=O)n(-c2ccccc2)n1C`, the inhibition was 96% (active).

Regarding `COc1ccc(NC(=O)NCC(c2ccc3c(c2)CCCN3C)N2CCCC2)cc1OC` (centres undefined), the inhibition was 25% (inactive).

As for `O=C(O)c1cc(Br)cs1`, the inhibition is -5% (inactive).

For the compound `NS(=O)(=O)c1ccc(CNC(=O)c2ccc(Cl)cc2[N+](=O)[O-])cc1`, the inhibition is -24.6% (inactive).

For the compound `C=CCn1c(SCC(=O)N2CCOCC2)nc2scc(-c3ccccc3Cl)c2c1=O`, the inhibition is -1% (inactive).

`FC(F)Sc1ccc(-c2csc(Nc3ccccc3)n2)cc1`: the inhibition is -4% (inactive).

In the case of `C=CCn1c(C)cc(C2=NNC(=NCC)SC2)c1C`, the inhibition was 29.4% (inactive).

For `CC(=O)Nc1nnc(Cc2ccc(F)cc2)o1`, the inhibition was 1% (inactive).

`O=C(CSc1nnc(-c2ccc3c(c2)OCCO3)o1)Nc1nc(-c2ccccc2)cs1`: the inhibition is -3% (inactive).

As to `O=C(COc1ccc(Cl)cc1Cl)Nc1nnc(C2CCCO2)o1` (centres undefined), the inhibition is 63% (active).

Take `COc1cc(NS(=O)(=O)CCc2ccccc2)ccc1N1CCCC1=O`: the inhibition is -16% (inactive).

As to `Cc1ccc(Cn2cc(C(=O)NN)c(=O)c3ccc(F)cc32)cc1`, the inhibition is -0.06% (inactive).

As to `CN1CCc2cc(C(CNC(=O)C(=O)Nc3ccccc3F)N(C)C)ccc21` (centres undefined), the inhibition is 14% (inactive).

With `O=C(c1ccc(N2CCCCC2)nn1)N(Cc1ccccc1)c1ccccn1`, the inhibition was -19% (inactive).

With `CC(NC(=O)c1ccco1)C(=O)Nc1nc(-c2ccccn2)cs1` (centres undefined), the inhibition was 74.4% (active).

As to `Cc1cc(C)c(C#N)c(SCCC(=O)NCCc2ccccc2)n1`, the inhibition is 0% (inactive).

For the compound `CCn1nccc1C(=O)Nc1ccc(-c2nc3ccccc3o2)cc1`, the inhibition is 83% (active).

For the compound `COc1ccc(CC2(C)OC(c3ccc(C(C)(C)C)cc3)=NN2C(C)=O)cc1` (centres undefined), the inhibition was 62.5% (active).

For `COc1ccc2cc(C(=O)N(CCc3cccs3)C3CC3)[nH]c2c1`, the inhibition is -1% (inactive).
